Reference: PubChem BioAssay (EPA / NIEHS)
Results filed as inconclusive are left out. Active and inactive are the calls of the source. Rule for the calls: active = hit-call score of the fitted dose curve at least 0.9, where 1 is the maximum; inconclusive = response in the unintended direction; inactive = score below 0.9.

What was measured:
[1] = target: Estrogen receptor (Homo sapiens) (UniProt P03372); experiment: CCTE_Deisenroth_AIME_96WELL_LUC_Active: CCTE's 96-well Estrogen Receptor Transactivation Assay with AIME metabolic competence (ERTA luciferase; metabolism positive), Deisenroth Lab (AID 2284023)
Sequence of Estrogen receptor (Homo sapiens) (P03372 whole entry, looked up): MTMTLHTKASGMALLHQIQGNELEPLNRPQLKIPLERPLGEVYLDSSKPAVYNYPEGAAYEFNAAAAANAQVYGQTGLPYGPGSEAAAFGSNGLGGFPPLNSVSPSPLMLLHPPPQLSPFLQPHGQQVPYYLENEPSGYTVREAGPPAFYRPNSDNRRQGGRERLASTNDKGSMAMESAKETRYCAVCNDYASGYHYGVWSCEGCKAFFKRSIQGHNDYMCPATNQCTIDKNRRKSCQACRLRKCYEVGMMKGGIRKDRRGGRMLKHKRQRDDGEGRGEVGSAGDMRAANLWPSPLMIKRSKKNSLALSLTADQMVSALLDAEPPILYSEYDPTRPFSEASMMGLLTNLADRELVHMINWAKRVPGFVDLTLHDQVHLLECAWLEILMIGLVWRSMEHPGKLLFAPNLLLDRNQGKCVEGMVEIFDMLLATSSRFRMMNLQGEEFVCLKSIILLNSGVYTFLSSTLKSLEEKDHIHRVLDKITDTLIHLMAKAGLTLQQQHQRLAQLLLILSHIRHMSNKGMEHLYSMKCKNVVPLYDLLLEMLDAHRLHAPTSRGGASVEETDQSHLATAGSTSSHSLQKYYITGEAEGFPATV
How it was run: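 Metabolism-positive mode: induced rat hepatic S9 in alginate microspheres conditions test solutions (0.002 - 200 uM, 10 points) for 2 hours. VM7Luc4E2 ER luciferase reporter cells then exposed 24 h; positive-direction fit against 17beta-estradiol, n=4 typical.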

[2] = target: Estrogen receptor (Homo sapiens) (UniProt P03372); experiment: CCTE_Deisenroth_AIME_96WELL_LUC_Inactive: CCTE's 96-well Estrogen Receptor Transactivation Assay without AIME metabolic competence (ERTA luciferase; metabolism negative), Deisenroth Lab (AID 2284025)
How it was run: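 Metabolism-negative arm: chemicals (0.002–200 uM, 10 points) incubated 2 h with alginate-water microspheres, then medium moved onto VM7Luc4E2 cells for 24 h luciferase read-out. Positive direction vs 17beta-estradiol; n≥4 experiments.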

[3] = CCTE_Deisenroth_AIME_96WELL_CTox_Active: Cytotoxicity Assessment (CTOX) in CCTE's 96-well Estrogen Receptor Transactivation Assay with AIME metabolic competence (metabolism positive), Deisenroth Lab (AID 2284028)
How it was run: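 Cytotoxicity in VM7Luc4E2 breast cells after 24 h exposure to medium from a 2 h metabolic pre-incubation with induced rat hepatic S9 in alginate microspheres; fluorescent live-cell protease readout, 10-point series 0.002–200 uM, n=4.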

[4] = CCTE_Deisenroth_AIME_96WELL_CTox_Inactive: Cytotoxicity Assessment (CTOX) in CCTE's 96-well Estrogen Receptor Transactivation Assay without AIME metabolic competence (metabolism negative), Deisenroth Lab (AID 2284029)
Protocol: CCTE_Deisenroth_AIME_96WELL (AIME metabolism assay) is a cell-based, single-readout assay that uses VM7Luc4E2, a human mammary gland/breast cell line, with measurements taken at 24 hour after chemical dosing in a 96-well plate.CCTE_Deisenroth_AIME_96WELL_CTox_Inactive is one of four assay components measured or calculated from the CCTE_Deisenroth_AIME_96WELL assay. It is designed to make measurements of a protease substrate, a type of viability indicator, as detected with substrate cleavage to a fluorescent probe in living cells.CCTE_Deisenroth_AIME_96WELL_CTox_Inactive is a component of the CCTE_Deisenroth_AIME_96WELL assay that measures the effect of retroftting the VM7Luc ERTA assay with the Alginate Immobolization of Metabolic Enzymes (AIME) metabolism method. AIME is optimized to impart phase I hepatic metabolism using phenobarbital/beta-naphthoflavone induced hepatic S9 from male Sprague Dawley rats. Parent chemicals are incubated for 2 hours in the AIME assay prior to transfer to the VM7Luc ERTA assay plate. […] This endpoint evaluates cytotoxicity in metabolism negative mode. Using a type of flourescent probe in VM7Luc cells, loss-of-signal activity can be used to understand loss of viability. This assay endpoint, CCTE_Deisenroth_AIME_96WELL_CTox_Inactive, was analyzed with bidirectional fitting in the ERTA assay. […]

For `C=CC#N`, which outcome [1] is on record?
Its outcome is “inactive”.

And the outcome [2]?
Its outcome is “inactive”.

What does the source list for `O=C(OC1CCCCC1)c1ccccc1C(=O)OC1CCCCC1`?
AC50 [1]: 20.5 µM (active); AC50 [2]: 10.1 µM (active); outcome [3]: inactive; outcome [4]: inactive
